Drawing on PubChem BioAssay (NCATS), this text covers Potency for twelve compounds.

Records with an inconclusive call do not appear. Activity calls are given as the source filed them. Calls follow the shape of the dose curve; as a rule, active = well fitted inhibition curve with a large enough effect; inconclusive = small, poorly fitted or top-dose-only effect; inactive = flat fitted curve, though single readings scatter.

Experiment in all cases: qHTS profiling for inhibitors of Plasmodium falciparum proliferation (AID 504749); also: nearly all actives have a fitted effect of over 60% in size
Holding throughout (conditions): P. falciparum in erythrocytes, SYBR Green DNA, 72 h; series mostly up to 28.7 µM
Background: In qHTS, concentration-response curves come from the screen itself.

The subject of one test is CP269. The gist of the method:
(§1)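 In a 72 h erythrocytic culture (37 C, humidified, 5% CO2) at 2.5% hematocrit and 0.3% starting parasitemia, compounds were tested; SYBR Green I in detergent lysis buffer stained parasite DNA overnight.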

Another test has as its system CP286. In short, it runs like this:
as §1

The next test concerns CP291. In short, it runs like this: as §1
A further test concerns CP297. In short, it runs like this: as §1
In a further test the test system is CP305. The gist of the method:
as §1

Another test concerns CP315. In short, it runs like this: as §1
The subject of another test is CP325. The gist of the method:
as §1

A further test concerns CP329. In short, it runs like this:
as §1

The next test deals with CP335. The gist of the method: as §1
In the next test the test system is DFO2036. In short, it runs like this:
as §1

The next test concerns DIV14. The gist of the method: as §1
Another test deals with DIV17. In short, it runs like this:
as §1

The subject of another test is DIV30. The gist of the method:
as §1

In another test the test system is Dd2. The gist of the method: as §1
A further test deals with ECU. In short, it runs like this:
as §1

The test system of a further test is FAB9. The gist of the method:
as §1

For a further test, the system named is GB4. The gist of the method: as §1
The subject of a further test is HB3. In short, it runs like this: as §1
The next test deals with ICS. In short, it runs like this:
as §1

The test system of another test is JCK. The gist of the method: as §1
Potency is read from the fitted curve at half-maximal effect.

For `C#CCN[C@@H]1CCc2ccccc21`, the Potency result in the test on CP269, in the test with CP286, with CP291, in the test on CP297, in the test on CP305 and in the test with CP315 was “inactive” throughout. Also, the Potency entry with CP325, with CP329, with CP335, with DFO2036, with DIV14 and with DIV17 was “inactive” throughout. Moreover, the Potency entry with DIV30, with Dd2, in the test with ECU, in the test with FAB9, in the test with GB4 and with HB3 was “inactive” each time. Further, the Potency result in the test on ICS and with JCK was “inactive” in each case.

On to `O=c1cc(O)c(Cl)c[nH]1`, for which the Potency result in the test with CP269, in the test with CP286, with CP291, in the test with CP297, in the test on CP305 and with CP315 was “inactive” throughout. Further, the Potency entry in the test with CP325, with CP329, in the test on CP335, with DFO2036, with DIV14 and with DIV17 was “inactive” in each case. The Potency entry in the test with DIV30, in the test with Dd2, in the test with ECU, in the test on FAB9, with GB4 and with HB3 was “inactive” each time. The Potency result with ICS and in the test on JCK was “inactive” each time.

For `CN1CCN(c2c(F)cc3c(=O)c(C(=O)O)cn4c3c2OCN4C)CC1`, the Potency entry in the test with CP269, with CP286, in the test on CP291, in the test with CP297, in the test on CP305 and in the test on CP315 was “inactive” throughout. The Potency entry with CP325, in the test on CP329, in the test on CP335, in the test on DFO2036, in the test on DIV14 and with DIV17 was “inactive” each time. Further, the Potency entry with DIV30, in the test with Dd2, with ECU, in the test on FAB9, in the test with GB4 and in the test on HB3 was “inactive” each time. Besides, the Potency entry in the test with ICS and in the test on JCK was “inactive” throughout.

For `Nc1[nH]c(=O)ncc1F`, the Potency result in the test on CP269, in the test on CP286, in the test with CP291, with CP297, with CP305 and in the test with CP315 was “inactive” throughout. For the same compound, the Potency result with CP325, with CP329, in the test with CP335, in the test with DFO2036, in the test on DIV14 and with DIV17 was “inactive” each time. In addition, the Potency entry with DIV30, in the test on Dd2, in the test on ECU, in the test with FAB9, in the test with GB4 and in the test on HB3 was “inactive” throughout. The Potency entry with ICS and in the test with JCK was “inactive” in each case.

In the case of `COc1ccc2cc3[n+](cc2c1OC)CCc1cc2c(cc1-3)OCO2`, the Potency with CP269 is 953 nM (active); in the test with CP286, 562 nM (active); in the test with CP291 it was 1510 nM (active); with CP297, 1350 nM (active); with CP305, 757 nM (active); in the test on CP315 it was 1070 nM (active). Also, the Potency in the test on CP325 is 953 nM (active); with CP329, 953 nM (active); with CP335, 953 nM (active); in the test on DFO2036 it was 891 nM (active); in the test on DIV14 it was 849 nM (active); in the test on DIV17, 1070 nM (active). Also, the Potency with DIV30 is 1350 nM (active); in the test with Dd2, 794 nM (active); in the test on ECU, 1410 nM (active); with FAB9 it was 708 nM (active); in the test with GB4, 675 nM (active); in the test on HB3, 1780 nM (active). In addition, the values for the Potency with ICS and with JCK were 1120 nM (active) and 3160 nM (active), respectively.

With `Cc1nnc(NS(=O)(=O)c2ccc(N)cc2)s1`, the Potency result in the test with CP269, in the test with CP286, with CP291, in the test on CP297, in the test with CP305 and in the test on CP315 was “inactive” throughout. In addition, the Potency result in the test on CP325, in the test on CP329, with CP335, in the test on DFO2036, with DIV14 and in the test with DIV17 was “inactive” in each case. Moreover, the Potency result with DIV30, with Dd2, in the test with ECU, in the test with FAB9, with GB4 and with HB3 was “inactive” in each case. Moreover, the Potency result in the test on ICS and in the test on JCK was “inactive” in each case.

Consider `COc1cc(NCc2ccc3nc(N)nc(N)c3c2C)cc(OC)c1OC`, for which the Potency is 3380 nM (active) in the test with CP269; 178 nM (active) in the test on CP286; 478 nM (active) in the test with CP291; 426 nM (active) in the test on CP297; 601 nM (active) in the test on CP305; 849 nM (active) in the test with CP315. Also, the Potency is 953 nM (active) with CP325; 379 nM (active) with CP329; 151 nM (active) in the test on CP335; 355 nM (active) with DFO2036; 169 nM (active) with DIV14; 239 nM (active) with DIV17. For the same compound, the Potency with DIV30 is 4780 nM (active); in the test on Dd2, 631 nM (active); in the test with ECU, 5 nM (active); with FAB9, 4.5 nM (active); in the test with GB4, 1.5 nM (active); in the test with HB3, 31.6 nM (active). Further, the Potency with ICS is 794 nM (active); in the test with JCK, 7080 nM (active).

In the case of `Cc1ncc([N+](=O)[O-])n1CCO`, the Potency entry with CP269, with CP286, in the test with CP291, in the test with CP297, with CP305 and in the test with CP315 was “inactive” throughout. Besides, the Potency entry in the test with CP325, in the test on CP329, in the test with CP335, in the test on DFO2036, in the test with DIV14 and in the test with DIV17 was “inactive” in each case. The Potency result in the test on DIV30, in the test with Dd2, in the test with ECU, in the test with FAB9, with GB4 and in the test on HB3 was “inactive” throughout. The Potency result with ICS and in the test with JCK was “inactive” throughout.

Regarding `Nc1nc(N)c2nc(CNc3ccc(C(=O)NC(CCC(=O)O)C(=O)O)cc3)cnc2n1` (stereo not given), the Potency result with CP269, with CP286, in the test with CP291, in the test on CP297, in the test on CP305 and with CP315 was “inactive” each time. The Potency result with CP325, in the test on CP329, with CP335, in the test with DFO2036, in the test on DIV14 and with DIV17 was “inactive” each time. For the same compound, the Potency entry in the test with DIV30, in the test with Dd2, with ECU, in the test on FAB9, with GB4 and in the test on HB3 was “inactive” in each case. Moreover, the Potency entry with ICS and in the test with JCK was “inactive” in each case.

Consider `Nc1nc(N)nc(-c2cc(Cl)ccc2Cl)n1`, for which the Potency entry in the test with CP269, in the test on CP286, in the test on CP291, in the test with CP297, with CP305 and in the test with CP315 was “inactive” throughout. Also, the Potency result in the test with CP325, in the test on CP329, in the test on CP335, in the test on DFO2036, in the test with DIV14 and in the test with DIV17 was “inactive” each time. Further, the Potency result in the test with DIV30, with Dd2, with ECU, in the test with FAB9, with GB4 and in the test with HB3 was “inactive” each time. Besides, the Potency result with ICS and in the test on JCK was “inactive” in each case.

Consider `O=NN(CCCl)C(=O)NC1CCCCC1`, for which the Potency entry in the test with CP269, with CP286, in the test with CP291, in the test with CP297, in the test with CP305 and with CP315 was “inactive” throughout. Further, the Potency result with CP325, in the test on CP329, with CP335, in the test on DFO2036, in the test with DIV14 and in the test on DIV17 was “inactive” throughout. The Potency result with DIV30, in the test with Dd2, in the test on ECU, in the test with FAB9, in the test with GB4 and in the test with HB3 was “inactive” in each case. For the same compound, the Potency entry in the test with ICS and in the test with JCK was “inactive” throughout.

Consider `COC(=O)Nc1nc2ccc(Sc3ccccc3)cc2[nH]1`, for which the Potency entry in the test with CP269, in the test with CP286, in the test on CP291, in the test on CP297, in the test with CP305 and in the test with CP315 was “inactive” in each case. In addition, the Potency entry with CP325, in the test with CP329, with CP335, in the test with DFO2036, in the test with DIV14 and in the test on DIV17 was “inactive” throughout. The Potency entry in the test on DIV30, in the test on Dd2, with ECU, with FAB9, with GB4 and in the test on HB3 was “inactive” throughout. The Potency result in the test with ICS and in the test on JCK was “inactive” throughout.
